Measurements as given in PubChem BioAssay (NCI).
About 79,000 compounds went through this panel and 15% of them were active in at least one assay; those are over-represented in the sample as a whole. A number with no mark means an inactive call. Activity calls are given as the source filed them. No stated cut-off is given here; in the data, active means growth inhibition above about 70%; inactive means the rest.

Experiments:
[1] = NCI Yeast Anticancer Drug Screen. Data for the rad52 strain (AID 147);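 further: 0% = growth of vehicle-treated control cultures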; conditions: S. cerevisiae rad52 mutant growth inhibition, stronger effect = higher value
Outline: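 Inhibition of yeast growth, referenced to vehicle controls, was the measured output for a strain with defective DNA damage repair.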

[2] = NCI Yeast Anticancer Drug Screen. Data for the wt1 strain (AID 149);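 further: 0% = growth of vehicle-treated wt1 cultures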; conditions: S. cerevisiae wt1 strain (SPY 50644) growth inhibition, stronger effect = higher value
Outline: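 Compounds are added to wt1 yeast cultures. Growth is then measured. Inhibition is expressed relative to vehicle-treated controls.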

[3] = NCI Yeast Anticancer Drug Screen. Data for the mgt1 strain (AID 153); conditions: S. cerevisiae mgt1 mutant growth inhibition, stronger effect = higher value
Outline: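 In the mgt1 strain, test compounds were added and growth inhibition was determined relative to vehicle-treated controls.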

[4] = NCI Yeast Anticancer Drug Screen. Data for the rad50 strain (AID 155);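 further: 0% = growth of vehicle-only cultures of the same strain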; conditions: S. cerevisiae rad50 strain growth inhibition, stronger effect = higher value
Outline: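 Inhibition values express reduced yeast growth in compound-treated cultures relative to vehicle-treated controls.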

[5] = NCI Yeast Anticancer Drug Screen. Data for the mec2-1 strain (AID 157); conditions: S. cerevisiae mec2-1 strain, stronger effect = higher value
Outline: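 Each compound was tested on mec2-1 yeast, a strain altered in DNA damage repair or cell cycle control. Growth inhibition is reported relative to vehicle.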

[6] = NCI Yeast Anticancer Drug Screen. Data for the rad14 strain (AID 159);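 further: 0% = growth of vehicle-treated control cultures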; conditions: S. cerevisiae rad14 strain growth inhibition, stronger effect = higher value
Outline: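 A mutant yeast strain defective in DNA damage repair is treated with compound; inhibition of its growth is scored against untreated, vehicle-exposed cultures.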

[7] = NCI Yeast Anticancer Drug Screen. Data for the sgs1 mgt1 strain (AID 161);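 further: 0% = growth of cultures given vehicle only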; conditions: S. cerevisiae sgs1 mgt1 strain, stronger effect = higher value
Outline: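 Inhibition of yeast growth, normalised to vehicle-treated controls, is reported for a strain bearing genetic alterations in DNA damage repair.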

[8] = NCI Yeast Anticancer Drug Screen. Data for the CLN2oe strain (AID 163);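 further: 0% = growth of vehicle-only control cultures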; conditions: S. cerevisiae CLN2oe strain, stronger effect = higher value
Outline: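 First, the altered yeast strain was treated with each compound; second, its growth was measured; finally, inhibition was derived by comparison with vehicle controls.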

[9] = NCI Yeast Anticancer Drug Screen. Data for the cln2 rad14 strain (AID 165);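 further: 0% = growth equal to vehicle treated cultures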; conditions: S. cerevisiae cln2 rad14 strain, stronger effect = higher value
Outline: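 Test compounds were added to cln2 rad14 yeast cultures; inhibition of growth was then determined by comparison with vehicle treatment.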

[10] = NCI Yeast Anticancer Drug Screen. Data for the bub3 strain (AID 167); conditions: S. cerevisiae bub3 mutant strain, stronger effect = higher value
Outline: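 Steps: expose the mutant yeast strain to compound; grow alongside vehicle-treated cultures; measure growth; express inhibition against the vehicle cultures.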

[11] = NCI Yeast Anticancer Drug Screen. Data for the wt2 strain (AID 169);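 further: 0% = growth of vehicle-treated yeast cultures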; conditions: S. cerevisiae wt2 strain growth inhibition, stronger effect = higher value
Outline: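 The panel's yeast strains carry defined changes in DNA repair or cell cycle genes. Each strain is grown with compound, and growth loss is scored relative to vehicle.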

[12] = NCI Yeast Anticancer Drug Screen. Data for the mlh1 strain (AID 171);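 further: 0% = growth of vehicle-treated control cultures of the same strain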; conditions: S. cerevisiae mlh1 strain growth inhibition, stronger effect = higher value
Outline: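 Inhibition values reflect reduced yeast growth in the presence of compound, referenced to vehicle controls, using a strain chosen for its alteration in DNA repair or cell cycle control.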

[13] = NCI Yeast Anticancer Drug Screen. Data for the sgs1 strain (AID 173);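 further: 0% = growth of vehicle-only control cultures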; conditions: S. cerevisiae sgs1 mutant, stronger effect = higher value
Outline: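 Vehicle-treated cultures served as reference for growth inhibition of a yeast strain altered in DNA damage repair or cell cycle control after compound exposure.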

[14] = NCI Yeast Anticancer Drug Screen. Data for the mlh1 rad18 strain (AID 175); conditions: S. cerevisiae mlh1 rad18 strain growth inhibition, stronger effect = higher value
Outline: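 Inhibition values reflect reduced growth of mutant yeast versus vehicle-treated controls following compound exposure; the mutations affect DNA damage repair.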

[15] = NCI Yeast Anticancer Drug Screen. Data for the rad18 strain (AID 177); conditions: S. cerevisiae rad18 mutant growth inhibition, stronger effect = higher value
Outline: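 Steps: expose repair-mutant yeast to compound; measure growth; express as inhibition relative to vehicle control.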

[16] = at 5.0 µM (retest, dose inferred, filed as 0.5)
[17] = at 50.0 µM (retest, dose inferred, filed as 5.0)

`O=C(Oc1ccc([N+](=O)[O-])cc1)c1ccc([N+](=O)[O-])cc1` gave a growth inhibition ([1]; at 1.2 µM) of 7%, a growth inhibition ([1]; at 3.7 µM) of 7% and a growth inhibition ([1]; at 11.0 µM) of 1%. It also gave a growth inhibition ([1]; at 33.0 µM) of 19%, a growth inhibition ([1]; at 100.0 µM) of 26% and a growth inhibition ([2]; at 1.2 µM) of 1%. The growth inhibition ([2]; at 3.7 µM) was 0%, the growth inhibition ([2]; at 11.0 µM) was 3% and the growth inhibition ([2]; at 33.0 µM) was -1%. For the same molecule, the growth inhibition ([2]; at 100.0 µM) was 11%, the growth inhibition ([3]; at 1.2 µM) was 0% and the growth inhibition ([3]; at 3.7 µM) was 1%. The growth inhibition ([3]; at 11.0 µM) was 2%, the growth inhibition ([3]; at 33.0 µM) was 9% and the growth inhibition ([3]; at 100.0 µM) was 13%. It also gave a growth inhibition ([4]; at 1.2 µM) of 9%, a growth inhibition ([4]; at 3.7 µM) of 6% and a growth inhibition [4, 16] of 45%. For the same molecule, the growth inhibition ([4]; at 11.0 µM) was 5%, the growth inhibition ([4]; at 33.0 µM) was 40% and the growth inhibition [4, 17] was 82% (active). The growth inhibition ([4]; at 50.0 µM) was 50.8%, the growth inhibition ([4]; at 100.0 µM) was 62% and the growth inhibition ([5]; at 1.2 µM) was 1%. The growth inhibition ([5]; at 3.7 µM) was 2%, the growth inhibition [5, 16] was 25% and the growth inhibition ([5]; at 11.0 µM) was 2%. For the same molecule, the growth inhibition ([5]; at 33.0 µM) was 7%, the growth inhibition [5, 17] was 33% and the growth inhibition ([5]; at 50.0 µM) was 53.7%. It also gave a growth inhibition ([5]; at 100.0 µM) of 10%, a growth inhibition ([6]; at 1.2 µM) of 7% and a growth inhibition ([6]; at 3.7 µM) of 5%. It also gave a growth inhibition ([6]; at 11.0 µM) of 3%, a growth inhibition ([6]; at 33.0 µM) of 19% and a growth inhibition ([6]; at 100.0 µM) of 41%. For the same molecule, the growth inhibition [7, 16] was 61%, the growth inhibition [7, 17] was 86% (active) and the growth inhibition ([7]; at 50.0 µM) was 68.5%. For the same molecule, the growth inhibition ([8]; at 1.2 µM) was 1%, the growth inhibition ([8]; at 3.7 µM) was 2% and the growth inhibition ([8]; at 11.0 µM) was 2%. The growth inhibition ([8]; at 33.0 µM) was 10%, the growth inhibition ([8]; at 100.0 µM) was 10% and the growth inhibition [9, 16] was 18%. It also gave a growth inhibition [9, 17] of 28%, a growth inhibition ([9]; at 50.0 µM) of 31.1% and a growth inhibition ([10]; at 1.2 µM) of 3%. For the same molecule, the growth inhibition ([10]; at 3.7 µM) was 4%, the growth inhibition [10, 16] was 76% (active) and the growth inhibition ([10]; at 11.0 µM) was 4%. The growth inhibition ([10]; at 33.0 µM) was 12%, the growth inhibition [10, 17] was 88% (active) and the growth inhibition ([10]; at 50.0 µM) was 85% (active). For the same molecule, the growth inhibition ([10]; at 100.0 µM) was 15%, the growth inhibition ([11]; at 1.2 µM) was -7% and the growth inhibition ([11]; at 3.7 µM) was -5%. It also gave a growth inhibition ([11]; at 11.0 µM) of -8%, a growth inhibition ([11]; at 33.0 µM) of -8% and a growth inhibition ([11]; at 100.0 µM) of -5%. It also gave a growth inhibition ([12]; at 1.2 µM) of 3%, a growth inhibition ([12]; at 3.7 µM) of 2% and a growth inhibition ([12]; at 11.0 µM) of 2%. The growth inhibition ([12]; at 33.0 µM) was 17%, the growth inhibition ([12]; at 100.0 µM) was 35% and the growth inhibition ([13]; at 1.2 µM) was -4%. The growth inhibition ([13]; at 3.7 µM) was -18%, the growth inhibition ([13]; at 11.0 µM) was -22% and the growth inhibition ([13]; at 33.0 µM) was 7%. The growth inhibition ([13]; at 100.0 µM) was 43%, the growth inhibition [14, 16] was 67% and the growth inhibition [14, 17] was 83% (active). The growth inhibition ([14]; at 50.0 µM) was 86.2% (active).
`CN(C)CCNc1ccc2ncn3c4ccc(O)cc4c(=O)c1c23` gave a growth inhibition ([1]; at 1.2 µM) of -10%, a growth inhibition ([1]; at 3.7 µM) of 3% and a growth inhibition ([1]; at 11.0 µM) of 4%. The growth inhibition ([1]; at 33.0 µM) was 3%, the growth inhibition ([1]; at 100.0 µM) was 30% and the growth inhibition ([2]; at 1.2 µM) was -21%. For the same molecule, the growth inhibition ([2]; at 3.7 µM) was -6%, the growth inhibition ([2]; at 11.0 µM) was -21% and the growth inhibition ([2]; at 33.0 µM) was 0%. The growth inhibition ([2]; at 100.0 µM) was -27%, the growth inhibition ([3]; at 1.2 µM) was -5% and the growth inhibition ([3]; at 3.7 µM) was 7%. For the same molecule, the growth inhibition ([3]; at 11.0 µM) was -19%, the growth inhibition ([3]; at 33.0 µM) was -10% and the growth inhibition ([3]; at 100.0 µM) was 2%. It also gave a growth inhibition ([4]; at 1.2 µM) of -14%, a growth inhibition ([4]; at 3.7 µM) of 4% and a growth inhibition [4, 16] of 50%. The growth inhibition ([4]; at 11.0 µM) was -6%, the growth inhibition ([4]; at 33.0 µM) was 8% and the growth inhibition [4, 17] was 86% (active). It also gave a growth inhibition ([4]; at 50.0 µM) of -17.1%, a growth inhibition ([4]; at 100.0 µM) of 22% and a growth inhibition ([5]; at 1.2 µM) of -12%. For the same molecule, the growth inhibition ([5]; at 3.7 µM) was -7%, the growth inhibition [5, 16] was 0% and the growth inhibition ([5]; at 11.0 µM) was -4%. For the same molecule, the growth inhibition ([5]; at 33.0 µM) was -9%, the growth inhibition [5, 17] was 7% and the growth inhibition ([5]; at 50.0 µM) was -10.1%. For the same molecule, the growth inhibition ([5]; at 100.0 µM) was -20%, the growth inhibition ([6]; at 1.2 µM) was -35% and the growth inhibition ([6]; at 3.7 µM) was -35%. It also gave a growth inhibition ([6]; at 11.0 µM) of -31%, a growth inhibition ([6]; at 33.0 µM) of -30% and a growth inhibition ([6]; at 100.0 µM) of -23%. The growth inhibition [7, 16] was 13%, the growth inhibition [7, 17] was 7% and the growth inhibition ([7]; at 50.0 µM) was -10.6%. For the same molecule, the growth inhibition ([8]; at 1.2 µM) was -12%, the growth inhibition ([8]; at 3.7 µM) was 1% and the growth inhibition ([8]; at 11.0 µM) was 9%. For the same molecule, the growth inhibition ([8]; at 33.0 µM) was 13%, the growth inhibition ([8]; at 100.0 µM) was 8% and the growth inhibition ([10]; at 1.2 µM) was -19%. It also gave a growth inhibition ([10]; at 3.7 µM) of -12%, a growth inhibition [10, 16] of 11% and a growth inhibition ([10]; at 11.0 µM) of -14%. The growth inhibition ([10]; at 33.0 µM) was 3%, the growth inhibition [10, 17] was 11% and the growth inhibition ([10]; at 50.0 µM) was -1%. It also gave a growth inhibition ([10]; at 100.0 µM) of 7%, a growth inhibition ([11]; at 1.2 µM) of -8% and a growth inhibition ([11]; at 3.7 µM) of -3%. It also gave a growth inhibition ([11]; at 11.0 µM) of -2%, a growth inhibition ([11]; at 33.0 µM) of -8% and a growth inhibition ([11]; at 100.0 µM) of -11%. It also gave a growth inhibition ([12]; at 1.2 µM) of -23%, a growth inhibition ([12]; at 3.7 µM) of -21% and a growth inhibition ([12]; at 11.0 µM) of -15%. It also gave a growth inhibition ([12]; at 33.0 µM) of -4%, a growth inhibition ([12]; at 100.0 µM) of -8% and a growth inhibition ([13]; at 1.2 µM) of -21%. It also gave a growth inhibition ([13]; at 3.7 µM) of -17%, a growth inhibition ([13]; at 11.0 µM) of -3% and a growth inhibition ([13]; at 33.0 µM) of -16%. For the same molecule, the growth inhibition ([13]; at 100.0 µM) was -23%, the growth inhibition [14, 16] was 4% and the growth inhibition [14, 17] was 12%. It also gave a growth inhibition ([14]; at 50.0 µM) of -48.5%, a growth inhibition ([15]; at 1.2 µM) of -23% and a growth inhibition ([15]; at 3.7 µM) of -1%. For the same molecule, the growth inhibition ([15]; at 11.0 µM) was -9%, the growth inhibition ([15]; at 33.0 µM) was -12% and the growth inhibition ([15]; at 100.0 µM) was -12%.
